The values that follow come from PubChem BioAssay (Tox21).

Test [1] in a line: qHTS RealTime-Glo MT Cell Viability Assay in HEK293 cells - 0 hour (AID 1224880). Further: top concentration of the series differs between compounds; nearly all actives have a fitted effect of over 45% in size. The essentials:
(§1)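 Luminescence, which tracks viable cell number through reduction of the prosubstrate to a NanoLuc substrate, was read over continuous 37 C culture. Cells (600/well) were premixed with reagent and rested 5 h before 23 nL of compound in DMSO was pinned.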

The nature of test [2]: A CellTox Green Cytotoxicity Assay to monitor cytotoxicity in HEK293 cells - 32 hour (AID 1224881). Further: nearly all actives have a fitted effect of over 40% in size. Further: potency means the concentration at half of the fitted maximal effect. The essentials:
(§2)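 Fluorescence from a DNA-binding dye excluded by viable cells was measured repeatedly in the same HEK293 wells (600 cells/well) during continuous compound exposure at 37 C. Each assay gives one read point: 0, 8, 16, 24, 32 or 40 h.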

A short description of test [3]: A CellTox Green Cytotoxicity Assay to monitor cytotoxicity in HepG2 cells - 0 hour (AID 1224882). Further: nearly all actives have a fitted effect of over 35% in size. The essentials:
(§3)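 Real-time cytotoxicity: fluorescence of a cell-impermeant cyanine dye binding DNA of dead HepG2 cells, measured repeatedly (0–40 h) during compound exposure at 37 C. Cells seeded 600/well with reagent, dosed after 5 h.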

Test [4] in a line: A CellTox Green Cytotoxicity Assay to monitor cytotoxicity in HEK293 cells - 8 hour (AID 1224884). Further: nearly all actives have a fitted effect of over 35% in size. Further: potency means the concentration at half of the fitted maximal effect. The essentials:
as §2

Test [5] can be described thus: qHTS RealTime-Glo MT Cell Viability Assay in HepG2 cells - 16 hour (AID 1224885). Further: nearly all actives have a fitted effect of over 50% in size. Further: potency means the concentration at half of the fitted maximal effect. The essentials: (§4)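 qHTS, HepG2, 600 cells/well, RealTime-Glo (NanoLuc + prosubstrate) added with cells; 5 h preincubation; DMSO compound addition; 37 C; luminescence at 0/8/16/24/32/40 h.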
A short description of test [6]: qHTS RealTime-Glo MT Cell Viability Assay in HEK293 cells - 8 hour (AID 1224887). Further: nearly all actives have a fitted effect of over 50% in size. Further: potency means the concentration at half of the fitted maximal effect. On activity change, negative = cytotoxicity: top concentration of the series differs between compounds. The essentials:
as §1

The nature of test [7]: A CellTox Green Cytotoxicity Assay to monitor cytotoxicity in HEK293 cells - 16 hour (AID 1224888). Further: nearly all actives have a fitted effect of over 35% in size. Further: potency means the concentration at half of the fitted maximal effect. The gist of the method: as §2
Test [8] is described as follows: qHTS RealTime-Glo MT Cell Viability Assay in HepG2 cells - 0 hour (AID 1224889). Further: nearly all actives have a fitted effect of over 50% in size. The essentials:
as §4

Test [9] can be described thus: A CellTox Green Cytotoxicity Assay to monitor cytotoxicity in HepG2 cells - 8 hour (AID 1224890). Further: nearly all actives have a fitted effect of over 45% in size. Further: potency means the concentration at half of the fitted maximal effect. The gist of the method: as §3
Test [10] in a line: qHTS assay to identify small molecule antagonists of the estrogen receptor alpha (ER-alpha) signaling pathway using the BG1 cell line in the presence of 0.1 nM 17-beta-estradiol - cell viability counter screen (AID 1259241). Further: nearly all actives have a fitted effect of over 40% in size. Further: potency means the concentration at half of the fitted maximal effect. The essentials: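 Cells were plated and left 24 hr, compounds in DMSO were pinned in, 17beta-estradiol was added to 0.1 nM final, and after 22 hr CellTiter-Fluor reagent was added for 30 min before fluorescence was read.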

Test [11] can be described thus: qHTS assay to identify small molecule antagonists of the androgen receptor (AR) signaling pathway using the MDA cell line in the presence of 0.5 nM R1881 - cell viability counter screen (AID 1259242). Further: nearly all actives have a fitted effect of over 45% in size. The essentials:
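Live-cell protease activity was measured by CellTiter-Fluor fluorescence after 30 min. Before that, MDA-kb2 MMTV-luciferase cells had 16 hr at 37C without CO2, exposed to test compounds and 0.5 nM R1881 final.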

For test [12], the target named is Androgen receptor (Homo sapiens) (UniProt P10275). Nature of the test: qHTS assay to identify small molecule antagonists of the androgen receptor (AR) signaling pathway using the MDA cell line in the presence of 0.5 nM R1881 (AID 1259243). Further: nearly all actives have a fitted effect of over 50% in size. Further: potency means the concentration at half of the fitted maximal effect. The essentials: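 Luminescent reporter readout (ONE-Glo, 30 min, room temperature) after 16 hr co-treatment of MDA-kb2 cells with test compounds and 0.5 nM R1881 final, at 37C without CO2. The MMTV-driven luciferase responds to both AR and GR.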
Androgen receptor (Homo sapiens), sequence (P10275 whole entry, looked up): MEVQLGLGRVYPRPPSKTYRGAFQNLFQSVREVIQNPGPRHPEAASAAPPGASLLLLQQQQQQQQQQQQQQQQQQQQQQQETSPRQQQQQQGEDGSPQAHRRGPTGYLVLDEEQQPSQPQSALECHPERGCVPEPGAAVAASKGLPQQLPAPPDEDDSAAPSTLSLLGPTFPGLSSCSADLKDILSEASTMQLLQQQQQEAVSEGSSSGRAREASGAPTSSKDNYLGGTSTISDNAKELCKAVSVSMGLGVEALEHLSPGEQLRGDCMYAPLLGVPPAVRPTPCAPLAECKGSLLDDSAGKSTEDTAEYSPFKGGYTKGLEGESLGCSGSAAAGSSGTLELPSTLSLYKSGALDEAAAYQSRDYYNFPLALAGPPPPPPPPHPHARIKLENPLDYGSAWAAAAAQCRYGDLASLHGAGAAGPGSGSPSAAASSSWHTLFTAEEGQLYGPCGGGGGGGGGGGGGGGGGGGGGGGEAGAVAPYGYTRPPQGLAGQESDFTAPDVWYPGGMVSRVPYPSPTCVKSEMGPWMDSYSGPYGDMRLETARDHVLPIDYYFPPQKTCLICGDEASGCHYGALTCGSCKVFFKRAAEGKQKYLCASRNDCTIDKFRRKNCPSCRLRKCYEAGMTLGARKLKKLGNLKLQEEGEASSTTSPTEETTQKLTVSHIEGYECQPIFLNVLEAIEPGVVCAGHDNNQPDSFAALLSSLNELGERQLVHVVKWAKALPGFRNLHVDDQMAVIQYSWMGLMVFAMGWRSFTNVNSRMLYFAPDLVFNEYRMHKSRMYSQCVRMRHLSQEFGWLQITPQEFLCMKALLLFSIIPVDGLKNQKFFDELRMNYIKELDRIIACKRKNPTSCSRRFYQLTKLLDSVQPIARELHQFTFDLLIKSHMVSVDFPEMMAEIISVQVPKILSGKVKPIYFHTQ

Test [13] has as its target Estrogen receptor (Homo sapiens) (UniProt P03372). Nature of the test: qHTS assay to identify small molecule antagonists of the estrogen receptor alpha (ER-alpha) signaling pathway using the BG1 cell line in the presence of 0.1 nM 17-beta-estradiol (AID 1259244). Further: nearly all actives have a fitted effect of over 50% in size. Further: potency means the concentration at half of the fitted maximal effect. The gist of the method:
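Luciferase luminescence (ONE-Glo, 30 min at room temperature) was read after 22 hr at 37C exposure to compounds plus 17beta-estradiol at 0.1 nM final. Cells were VM7Luc4E2 with endogenous ER-alpha and an ERE-driven luciferase, pre-cultured 5 days in hormone-depleted medium.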

Test [14] is described as follows: qHTS assay to identify small molecule HDAC inhibitors (AID 1259364). Further: nearly all actives have a fitted effect of over 45% in size. Further: potency means the concentration at half of the fitted maximal effect. The essentials:
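Luminescence read after 30 min room-temperature HDAC-Glo incubation measures cellular class I/II HDAC activity. Compounds were applied for 2 hr at 37 C to HCT-116 wild-type cells seeded the day before.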

Test [15] can be described thus: qHTS assay to identify small molecule HDAC inhibitors - cell viability counter screen (AID 1259365). The gist of the method: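 Counter screen in wild-type HCT-116 cells: compounds dissolved in DMSO are pin-transferred onto overnight-plated cells and left 2hr at 37C. ATP-based CellTiter-Glo luminescence then measures viable cells.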
The nature of test [16]: qHTS assay to identify small molecule agonists of the sonic hedgehog signaling (Shh) pathway - cell viability counter screen (AID 1259366). Further: nearly all actives have a fitted effect of over 50% in size. Further: potency means the concentration at half of the fitted maximal effect. The gist of the method: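 Cells are plated at 2,000 per well and left 4hr at 37C, 5% CO2 before compound addition. After 23hr of treatment, CellTiter-Fluor reagent is added for 1hr at 37C and fluorescence is measured.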
A short description of test [17]: qHTS assay to identify small molecule antagonists of the sonic hedgehog signaling (Shh) pathway - cell viability counter screen (AID 1259367). Further: nearly all actives have a fitted effect of over 55% in size. Further: potency means the concentration at half of the fitted maximal effect. The essentials:
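Conditioned medium drove Shh signaling in 3T3 Gli1-Luc cells exposed to compounds at 37C and 5% CO2. Viability was determined from CellTiter-Fluor fluorescence, with reagent incubated 1 hr after 23 hr of treatment.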

Test [18] is described as follows: A CellTox Green Cytotoxicity Assay to monitor cytotoxicity in HepG2 cells - 32 hour (AID 1224883). Further: nearly all actives have a fitted effect of over 50% in size. Further: potency means the concentration at half of the fitted maximal effect. The gist of the method: as §3
A short description of test [19]: qHTS RealTime-Glo MT Cell Viability Assay in HEK293 cells - 24 hour (AID 1224886). Further: nearly all actives have a fitted effect of over 50% in size. Further: potency means the concentration at half of the fitted maximal effect. On activity change, negative = cytotoxicity: top concentration of the series differs between compounds. The essentials:
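Assay medium contained NanoLuc luciferase plus cell-permeant prosubstrate, added with HEK293 cells at 600 cells/well. After 5 h at 37 C/5% CO2 compounds were added; plates stayed at 37 C for 40 h with serial luminescence reads.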

The nature of test [20]: qHTS assay to identify small molecule phospholipidosis (PLD) inducers (AID 1259344; active means well fitted curve in the direction sought with a large enough effect; an effect the other way counts as inactive or inconclusive; further: potency means the concentration at half of the fitted maximal effect). The essentials:
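After 4 h attachment on collagen I, HepG2 cells were dosed with compound alongside LipidTOX Red, kept 24 h at 37 C, fixed, and imaged for lamellar phospholipid pits.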

The structures appear in SMILES notation. A number with no mark means an inactive call. Inconclusive results are not listed. The source made the active and inactive calls. Unless noted, the call rests on the fitted dose curve; in most records, active means well fitted curve in the direction sought with a large enough effect in the repeat runs; inconclusive means weak or mixed curves; inactive means no such curve, though single readings can be large; an effect the other way counts as inactive or inconclusive.
On the % scale 0 is the no-effect control and ±100 the full control effect.

Estrogen receptor (Homo sapiens), sequence (P03372 whole entry, looked up): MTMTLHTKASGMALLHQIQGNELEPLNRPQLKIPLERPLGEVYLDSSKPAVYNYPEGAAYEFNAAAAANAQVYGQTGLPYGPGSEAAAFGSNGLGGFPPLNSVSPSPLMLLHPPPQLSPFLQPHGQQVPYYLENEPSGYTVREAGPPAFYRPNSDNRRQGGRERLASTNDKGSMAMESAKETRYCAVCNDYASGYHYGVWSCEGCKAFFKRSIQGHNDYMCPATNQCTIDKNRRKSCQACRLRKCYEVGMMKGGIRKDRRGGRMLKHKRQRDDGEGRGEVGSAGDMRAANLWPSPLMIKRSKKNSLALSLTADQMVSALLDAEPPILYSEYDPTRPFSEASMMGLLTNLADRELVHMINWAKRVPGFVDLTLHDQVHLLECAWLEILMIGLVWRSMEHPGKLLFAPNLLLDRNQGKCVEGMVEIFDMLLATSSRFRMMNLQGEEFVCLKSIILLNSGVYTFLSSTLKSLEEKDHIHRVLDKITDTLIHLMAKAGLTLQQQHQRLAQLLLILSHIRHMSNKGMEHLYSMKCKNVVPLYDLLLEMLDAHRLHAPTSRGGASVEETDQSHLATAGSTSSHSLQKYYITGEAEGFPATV

Take `CC1CCCC(=O)C1=O` (stereo unspecified): the Potency entry in test [1], in test [2], in [3], in test [4], in test [5] and in [6] was “inactive” throughout. The Potency entry in test [7], in test [8], in [9], in test [10], in test [11] and in test [12] was “inactive” each time. The Potency result in test [13], in test [14], in test [15], in test [16] and in test [17] was “inactive” throughout.

In the case of `Cc1ccc(Cl)cc1N`, the Potency entry in test [1], in test [2], in [18], in [4], in test [5] and in test [19] was “inactive” throughout. For the same compound, the Potency entry in test [6], in test [7], in test [8], in [9], in test [10] and in test [11] was “inactive” in each case. The Potency result in test [15], in test [16] and in test [17] was “inactive” each time.

In the case of `Nc1nc2ccc(OC(F)(F)F)cc2s1`, the Potency result in [1], in test [2], in [3], in test [4], in test [5] and in test [6] was “inactive” throughout. The Potency result in test [7], in [8], in test [9], in test [10], in test [11] and in [13] was “inactive” in each case. Further, the Potency result in test [20], in [15], in test [16] and in [17] was “inactive” each time.

As to `Nc1cccc2c(N)cccc12`, the Potency result in test [1], in test [2], in test [3], in test [4], in [6] and in [7] was “inactive” each time. Further, the Potency entry in test [8], in test [9], in test [11], in [12], in test [20] and in test [14] was “inactive” in each case. In addition, the Potency result in test [15] is “inactive”. Also, the Potency is 27.3 µM (active) in test [10] and 20.5 µM (active) in test [13].

As for `Nc1ccc(N=Nc2ccc(N)cc2)cc1`, the Potency result in test [1], in test [2], in test [18], in test [4], in test [5] and in [19] was “inactive” in each case. Further, the Potency result in test [6], in [7], in [8], in [9], in test [11] and in test [13] was “inactive” each time. Besides, the Potency result in test [15] is “inactive”. In addition, in test [14], the Potency is 12.2 µM (active).

For `O[C@@H](CNC[C@H](O)[C@H]1CCc2cc(F)ccc2O1)[C@@H]1CCc2cc(F)ccc2O1`, the Potency is 26.8 µM (active) in [2]; 10.7 µM (active) in test [18]; 23.9 µM (active) in [4]; 21.3 µM (active) in test [5]; 19 µM (active) in test [19]; 21.3 µM (active) in test [6]. The Potency in test [7] is 26.8 µM (active); in test [9] it was 23.9 µM (active); in [20], 3.55 µM (active); in [16], 29.8 µM (active); in [17], 29.8 µM (active). Besides, the Potency result in [3], in test [10] and in [15] was “inactive” each time.

As for `CCCCCCCCCCCCCOS(=O)(=O)O`, the Potency entry in test [1], in test [3], in test [4], in test [5], in test [6] and in test [7] was “inactive” in each case. Further, the Potency result in test [8], in [9], in test [10], in test [11], in test [12] and in test [14] was “inactive” throughout. Further, the Potency entry in test [15], in test [16] and in test [17] was “inactive” in each case.

With `OCC(CO)n1cnc(-c2ccc(F)cc2)c1-c1ccnc(Oc2ccccc2)n1`, the Potency result in test [1], in test [2], in test [4], in [5], in [6] and in test [7] was “inactive” each time. For the same compound, the Potency result in [8], in test [9], in test [10], in test [11], in test [13] and in [14] was “inactive” each time. The Potency result in [15] and in test [16] was “inactive” throughout.

Regarding `Oc1ccc2c(c1)Cc1ccccc1-2`, the Potency result in test [1], in test [2], in test [5], in test [7], in [8] and in [10] was “inactive” throughout. In addition, the Potency entry in [11], in test [13], in [14], in test [15], in [16] and in test [17] was “inactive” throughout. Further, the Potency in test [19] was 19.5 µM (active); in test [6], 21.9 µM (active).

Regarding `CN(C)CC/C=C1\c2ccccc2Sc2ccc(Cl)cc21`, the Potency was 26.8 µM (active) in test [2]; 21.3 µM (active) in test [18]; 23.9 µM (active) in test [5]; 23.9 µM (active) in test [19]; 29.8 µM (active) in [12]; 26.6 µM (active) in [16]. Also, the Potency result in test [3], in [10], in test [14] and in [15] was “inactive” in each case.

In the case of `CCC(Cl)CC(Cl)C(Cl)C(Cl)C(Cl)C(C)Cl` (stereo unspecified), the cytotoxicity in test [3] was 0.838% [at 15.8 µM]. In addition, the values for the cytotoxicity increase in test [18], in [4] and in [9] were 1.37% [at 15.8 µM], 24.2% [at 15.8 µM] and 7.16% [at 15.8 µM], respectively. Moreover, the activity change, negative = cytotoxic in [5] was -2.19% [at 15.8 µM]. In addition, the results for the activity change, negative = cytotoxicity in [8], in [10] and in test [15] were 1.09% [at 15.8 µM], 0.764% [at 19 µM] and -3.08% [at 19 µM], respectively. Further, the figures for the viability change, negative = cytotoxic in test [11], in [16] and in [17] were 0.388% [at 19 µM], -0.751% [at 19 µM] and 0.145% [at 19 µM], respectively. Also, in [12], the activity, negative = inhibition was 72.1% [at 19 µM].
